In PubChem BioAssay (NCI) one finds growth data, which are given here for 18 compounds.

Experiment in all cases: NCI-60 one-dose screen, 48 h (100 = growth as untreated, 0 = no growth, -100 = all killed)
Common to all, as to conditions: 10 µM unless noted

The subject of assay [1] is BT-549 breast.
The test system of assay [2] is MDA-MB-435 melanoma.
The subject of assay [3] is SW-620 colon.
Assay [4] deals with MCF7 breast.
The subject of assay [5] is HCT-116 colon.
For assay [6], the system named is KM12 colon.
The test system of assay [7] is HCC-2998 colon.

Structures are written as SMILES. About 83,000 compounds went through this panel and 20% of them were active in at least one assay; those are over-represented in the sample as a whole.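 Percent growth is the endpoint: 0 to 100 indicates growth inhibition (40 means 60% inhibition), 0 means no net growth, and negative values indicate cell death.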 Values without a mark were called inactive. Activity calls are given as the source filed them. The calls were made as follows: active = growth percent below 10; inactive = the rest.

On to `CCOC(=O)c1sc(NCC(=O)Nc2cccc([N+](=O)[O-])c2)c(C(=O)OCC)c1C`, for which the growth in assay [1] was -19.3% (active); in assay [2] it was -82% (active); in assay [3], 2.53% (active); in assay [4], -4.78% (active); in assay [5] it was 0.39% (active); in assay [6], -9.01% (active).

As to `CS(=O)(=O)c1ccc(-c2nc3ccccn3c2/C=N/Nc2nc(-c3ccc(Cl)cc3)cs2)cc1`, the growth in assay [1] is 103%; in assay [2] it was 96.8%; in assay [3], 113%; in assay [4], 91.6%; in assay [5], 101%; in assay [7], 125%. Besides, the growth in assay [6] was 112%.

As to `COc1cc(/C=C/C(=O)c2ccccc2)ccc1Oc1nc(NCCO)nc(N2CCOCC2)n1`, the growth in assay [1] was 92.4%; in assay [2], 93.1%; in assay [3], 60.9%; in assay [4], 46.9%; in assay [5] it was 69.5%; in assay [7], 113%. In assay [6], the growth is 102%.

As for `Cc1ccc(CNS(=O)(=O)/N=C2\NC(=O)NC2=C(Cl)Cl)cc1`, the growth in assay [1] is -8.68% (active); in assay [2] it was 47.7%; in assay [3] it was 32.4%; in assay [4], 17.2%; in assay [5], 9.17% (active); in assay [6], 24%.

As for `NS(=O)(=O)c1cccc(Nc2nc(SCC(=O)c3ccc([N+](=O)[O-])cc3)nc3ccccc23)c1`, the growth in assay [1] was -4.45% (active); in assay [2] it was 51.3%; in assay [3] it was 69.2%; in assay [4], 11.7%; in assay [5], 36.8%; in assay [7], 54.3%. Moreover, the growth in assay [6] was 38.4%.

`O=C(N/N=C/c1ccc(Cl)s1)c1[nH]c2ccc(Br)cc2c1-c1ccccc1`: the growth is -18.1% (active) in assay [1]; -8.88% (active) in assay [2]; 25% in assay [3]; 7.95% (active) in assay [4]; -27.5% (active) in assay [5]; 19.9% in assay [7]. For the same compound, in assay [6], the growth was 10.5%.

As to `CO/N=C1\CCc2c(sc(NC(=O)c3cccc(C(F)(F)F)c3)c2C(N)=O)C1`, the growth in assay [1] was 49.4%; in assay [2] it was 49.1%; in assay [3] it was 43.4%; in assay [4], 45.9%; in assay [5] it was 5% (active); in assay [6], 56%.

For the compound `CCOC(=O)c1sc(N)c(C(=O)OCC)c1C`, the growth in assay [1] is 59.9%; in assay [2] it was 81.2%; in assay [3] it was 71.6%; in assay [4], 57.9%; in assay [5], 52.8%; in assay [6], 69.1%.

Take `NC(=O)c1c(NC(=O)c2ccc(C3CCCCC3)cc2)sc2c1CCC(=O)C2`: the growth in assay [1] was -2.9% (active); in assay [2] it was 11.9%; in assay [3], 10.4%; in assay [4], 10.9%; in assay [5], 7.94% (active); in assay [6], 15.8%.

As for `CSCCC(C(=O)O)N1C(=O)/C(=C/c2ccc(O)c(O)c2)SC1=S` (stereo not given), the growth in assay [1] is 110%; in assay [2] it was 102%; in assay [3] it was 102%; in assay [4], 93.4%; in assay [5] it was 99.5%; in assay [7] it was 108%. For the same compound, the growth in assay [6] was 103%.

Turning to `COc1ccc(NC2=C(Cl)C(=O)C(C)=C(C)C2=O)cc1OC`, the growth is 108% in assay [1]; 103% in assay [2]; 101% in assay [3]; 77.8% in assay [4]; 96.4% in assay [5]; 55.2% in assay [6].

With `COc1cc(/C=C/C(=O)c2ccc(F)cc2)ccc1Oc1nc(NCCO)nc(N2CCOCC2)n1`, the growth in assay [1] was 86.3%; in assay [2], 48%; in assay [3], 0.783% (active); in assay [4], 10.2%; in assay [5], 11.3%; in assay [7], 103%. Further, the growth in assay [6] was 27.3%.

For `CC(C)(O)c1cncc(-c2ccc3ncnc(N4CCc5cc(F)c(Cl)cc54)c3c2)c1`, the growth was -7.34% (active) in assay [1]; 17.1% in assay [2]; 40.1% in assay [3]; 10.8% in assay [4]; 30.1% in assay [5]; 34.2% in assay [7]. In assay [6], the growth is 35.1%.

Consider `O=C(N/N=C/c1ccc([N+](=O)[O-])s1)c1[nH]c2ccc(Br)cc2c1-c1ccccc1`, for which the growth in assay [1] is -19% (active); in assay [2], -35.3% (active); in assay [3], 3.34% (active); in assay [4] it was 7.64% (active); in assay [5], -7.92% (active); in assay [7] it was 0.797% (active). In addition, the growth in assay [6] was 12.8%.

As to `C[C@@H](Nc1c(C#N)cnc2ccc(-c3cnc(N)nc3)cc12)c1ccccc1`, the growth in assay [1] was -14.1% (active); in assay [2], 11%; in assay [3], 14.9%; in assay [4], 10.9%; in assay [5], 5.6% (active); in assay [7] it was 32%. The growth in assay [6] was 18.6%.

On to `OC1CCN(CCCOc2c3ccc(Cl)cc3nc3c2oc2ccccc23)CC1`, for which the growth in assay [1] is -2.71% (active); in assay [2] it was -76.3% (active); in assay [3], -19.8% (active); in assay [4] it was -32.1% (active); in assay [5] it was -34.9% (active); in assay [7] it was -68% (active). The growth in assay [6] is -16.1% (active).

Take `CCCCN1C(=O)/C(=c2\sc3n(c2=O)C2C(NN=3)N(CC)C(=O)N2CC)c2cc(Cl)ccc21` (stereo not given): the growth in assay [1] is 85%; in assay [2], 6.07% (active); in assay [3] it was 58.2%; in assay [4], 27.5%; in assay [5], 56.7%; in assay [7] it was 101%. The growth in assay [6] was 55.8%.

As for `C#C[C@]1(O)CC[C@H]2[C@@H]3CC=C4c5sc(-c6ccc(F)cn6)nc5CC[C@]4(C)[C@H]3CC[C@@]21C`, the growth is 7.85% (active) in assay [1]; 18.1% in assay [2]; 16.1% in assay [3]; 12.1% in assay [4]; 18.1% in assay [5]; 65.1% in assay [7]. Besides, the growth in assay [6] was 13.9%.
